SARS PLP yeast: inhibitors of SARS-CoV papain-like protease in yeast. S. cerevisiae expressing SARS-CoV PLpro, growth rescue. Potency, µM (highest dose often 32.9 µM), inactives show at the top dose activity, positive = growth rescue, usual class: activators. 330,000 tested, 0.19% active. AID 485353; further: potency means the concentration at half of the fitted maximal effect; 0% is about no effect; nearly all actives have a fitted effect of over 55% in size
Shiga toxin inh: Shiga toxin inhibition | Vero cells, Shiga toxin protein synthesis inhibition reporter | inhibition, % at 38.7 µM | 290,000 tested, 9.2% active; in the data active means inhibition mostly above about 28%, no sharp cut-off; inactive means mostly below about 43%; further: 0% is about no effect
NS1 inh: blocks influenza NS1 protein function | 270,000 tested, 0.4% active | Potency, µM (titrated, usually from 46.1 µM), for inactives: at the highest dose activity, positive = more growth; further: potency means the concentration at half of the fitted maximal effect; actives are rising curves; nearly all actives have a fitted effect of over 50% in size
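A cell-based growth assay was used: compounds that relieve NS1-induced slow growth of budding yeast raise OD600. Assay medium was yeast nitrogen base with ammonium sulphate and -URA supplement, pH 6.0, with 2% galactose.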
Cycloheximide cs: affects cycloheximide protein synthesis inhibition readout, counter-screen. cell reporter, cycloheximide protein synthesis inhibition counterscreen. max response, %. 300,000 tested, 12% active; in the data active means max response mostly above about 13%, no sharp cut-off; inactive means mostly below about 14%; further: read at 38.3 µM for the half of the compounds with a filed dose; 0% is about no effect
Active calls of the source: *. Rows were chosen to be rich in hits. Some 12% of all compounds tested hit in one or more screens of this group. Unless noted, the call rests on the fitted dose curve.

For CNc1ccccc(-c2ccc3ccccc3n2)c1=O the results were SARS PLP yeast -20.0%, Shiga toxin inh 52.2*, NS1 inh -8.0% and Cycloheximide cs 59.3*.
CC(=O)c1nnn(-c2c(F)cccc2F)c1C was read as SARS PLP yeast -1.5%, Shiga toxin inh 18.5, NS1 inh 4.7% and Cycloheximide cs 12.2*.
Screening CC(=O)c1cc(Cl)ccc1OCC(=O)NC1CCCC1 returned SARS PLP yeast -0.5%.
O=C(O)c1cc(-c2ccc(Cl)cc2)n[nH]1 was read as SARS PLP yeast 4.9%, Shiga toxin inh -15.9, NS1 inh 3.0% and Cycloheximide cs 0.5.
O=c1c2c3c(sc2nc2sc(C4CC4)nn12)CCCC3 was read as SARS PLP yeast -4.8%, Shiga toxin inh 53.6, NS1 inh -12.2% and Cycloheximide cs 33.2*.
O=C(Nc1ccc(S(=O)(=O)N2CCOCC2)cc1)c1ccc2c(c1)OCO2 was read as SARS PLP yeast -1.2%, Shiga toxin inh -3.7, NS1 inh -3.3% and Cycloheximide cs -1.1.
Screening COc1ccc(NC(=O)C2Cc3ccccc3CN2C(=O)c2ccco2)cc1 (stereo not given) returned SARS PLP yeast 0.2%, Shiga toxin inh 43.2, NS1 inh -1.5% and Cycloheximide cs 20.5*.
For C=CCn1c2ccccc2c(=O)c2cc(C#Cc3ccccn3)ccc21 the results were SARS PLP yeast -1.7%.
Screening N/C(=N\OC(=O)CCCc1ccccc1)c1ccc([N+](=O)[O-])cc1 returned SARS PLP yeast -50.2%, Shiga toxin inh 9.7, NS1 inh -20.1% and Cycloheximide cs -1.4.
O=C(N/N=C/c1ccc(F)cc1)c1sccc1OCc1ccc(F)cc1 was read as SARS PLP yeast inconclusive, Shiga toxin inh 50.5, NS1 inh 0.8% and Cycloheximide cs 12.8.
`CC(C)(CCc1nc2ccccc2[nH]1)C(=O)O` gave NS1 inh 2.8%.
Cc1ccccc1OCC(=O)Nc1ccc2c(c1)OCO2 was read as SARS PLP yeast -10.0%, Shiga toxin inh 157.0*, NS1 inh -10.8% and Cycloheximide cs 32.2*.
`CCOC(=O)CSc1nc2cc3c(cc2cc1C#N)OCCO3` gave SARS PLP yeast -0.3%, Shiga toxin inh 90.5*, NS1 inh 0.3% and Cycloheximide cs 32.8*.
`CC(=O)N(CN1C(=O)c2ccccc2C1=O)c1cccc(C)c1` gave SARS PLP yeast -1.1%, Shiga toxin inh 11.8, NS1 inh 2.5% and Cycloheximide cs -1.7.
O=C(Oc1cccc(/C=N/Nc2nc(Nc3ccccc3)nc(N3CCOCC3)n2)c1)c1ccco1 was read as SARS PLP yeast -14.8%, Shiga toxin inh 22.5*, NS1 inh inconclusive and Cycloheximide cs 13.3*.
`CCCCN(CCCC)S(=O)(=O)c1ccc(NC(=O)Cc2cccs2)cc1` gave SARS PLP yeast 2.2%, Shiga toxin inh 27.1, NS1 inh -0.8% and Cycloheximide cs 35.4*.
Screening O=C(Nc1ccc(S(=O)(=O)N2CCCCC2)cc1)C1CC(=O)N(c2ccccc2)C1 (stereo not given) returned SARS PLP yeast 2.9%, Shiga toxin inh -9.4, NS1 inh -10.6% and Cycloheximide cs -4.0.
`Cc1cc(C(=O)CSc2nn3c(=O)c(C(C)(C)C)nnc3s2)c(C)n1C` gave SARS PLP yeast -0.6%, Shiga toxin inh -6.3 and Cycloheximide cs -1.2.
For CCCCCCCNC(=O)C1(CC2CC(c3cccc(Br)c3)=NO2)CCN(C(=O)OC(C)(C)C)CC1 (stereo not given) the results were SARS PLP yeast -3.4%, Shiga toxin inh 15.4, NS1 inh inconclusive and Cycloheximide cs 15.2*.
For O=C1CCCC/C1=C\Nc1ccc(C(=O)O)c(O)c1 the results were SARS PLP yeast 0.2%, Shiga toxin inh 62.1*, NS1 inh 8.2% and Cycloheximide cs 17.2*.
`Cc1cc(C)c2sc(NC(=O)C3CC3)nc2c1` gave SARS PLP yeast -3.4%, Shiga toxin inh 42.4*, NS1 inh -17.7% and Cycloheximide cs 26.5*.
For O=C(Cn1cccc1C(=O)c1ccccc1)NCc1ccc(Cl)cc1 the results were SARS PLP yeast 3.6%, Shiga toxin inh 16.4 and Cycloheximide cs -4.1.
Cc1c(-c2ccccc2)nnn1-c1ccc(F)cc1F was read as SARS PLP yeast -3.5%, Shiga toxin inh 73.4*, NS1 inh -38.4% and Cycloheximide cs 45.0*.
Screening CCC1CCCCN1C(=O)CSc1nc2ncccc2[nH]1 (stereo not given) returned SARS PLP yeast 8.6%, Shiga toxin inh 9.8, NS1 inh -6.1% and Cycloheximide cs 3.5.
